# KB-V1 cytotox – qHTS assay for MDR1-selective chemotherapeutics: Primary screen using the drug-selected MDR subline cells KB-V1 | KB-V1 MDR cells viability, CellTiter-Glo, 72 h | Potency, µM (titrated, usually from 46.1 µM), most hits filed as cytotoxic | 400,000 tested, 3.4% active | AID 1347076, 2019; also: % is scaled to controls: 0 for no effect and ±100 for the full control effect; nearly all actives have a fitted effect of over 60% in size
#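 Cytotoxicity toward P-gp-expressing KB-V1 cells was determined as loss of CellTiter-Glo luminescence after 72 h at 37 degrees C. Compounds were tested in quantitative HTS format across a concentration range, with curves fitted to normalized data.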
# SW480 rereplic – A quantitative high throughput screen for small molecules that induce DNA re-replication in SW480 colon adenocarcinoma cells; SW480 DNA re-replication, Hoechst DNA content imaging, 48 h; Potency, µM (doses to about 46.1 µM), for the others: at the top dose re-replication activation, hits mostly activators; 340,000 tested, 1.8% active; also: % of control where 0% means no effect; nearly all actives have a fitted effect of over 55% in size
#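 Compounds, transferred as 23 nL by pin tool, were incubated with cells for 48 hr; DNA content per nucleus was then quantified by Hoechst staining and fluorescence plate imaging.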
# PINK1 expr mod – A Quantitative High throughput Screen to Identify Chemical Modulators of PINK1 Expression; 410,000 tested, 0.2% active; PINK1 immunofluorescence, high-content cytometry, 24 h; AID 624263, 2012; Potency, µM (highest dose often 76.6 µM), for the others: at the highest dose activation (PINK1 increase), most hits filed as activators; active = well fitted activation curve with a large enough effect; inconclusive = small, poorly fitted or top-dose-only effect; cell line not stated here; also: % of control where 0% means no effect; nearly all actives have a fitted effect of over 65% in size
#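 PINK1 protein level read as immunofluorescence by microplate cytometer in a fixed, stained stable cell line after 24 h exposure to five compound concentrations, with CCCP as control.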
# MCF10A rerep – A quantitative high throughput screen for small molecules that induce DNA re-replication in MCF 10a normal breast cells; MCF 10A DNA re-replication, Hoechst nuclear intensity, 48 h; Potency, µM (doses to about 46.1 µM), for the others: at the top dose activity, positive = re-replication, most hits filed as activators; 350,000 tested, 2.9% active; AID 624296, 2012; also: % of control where 0% means no effect; nearly all actives have a fitted effect of over 50% in size
# KB-3-1 tox – qHTS assay for MDR1-selective chemotherapeutics: Primary screen using the parental adenocarcinoma cell KB-3-1; KB-3-1 viability, CellTiter-Glo ATP luminescence, 72 h; Potency, µM (doses to about 46.1 µM), most hits filed as cytotoxic; 400,000 tested, 1.4% active; also: % is scaled to controls: 0 for no effect and ±100 for the full control effect; nearly all actives have a fitted effect of over 60% in size
#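 Using CellTiter-Glo luminescence, growth of non-resistant KB-3-1 adenocarcinoma cells is assessed 72 h after pin-tool compound addition at 37 °C. Normalized responses across the concentration series yield fitted curves.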
# Active calls of the source: *; i = inactive; u = inconclusive; x = no result given; [ ] = another dose, or the depositor's remark. Only some compounds are listed: those with a hit (about 6.7% of all), similar ones and a draw of the others. Unless noted, calls follow the shape of the dose curve; as a rule, active = well fitted curve in the direction sought with a large enough effect; inconclusive = small, poorly fitted or top-dose-only effect, or another doubt; inactive = no such curve, though single readings can be large; an effect the other way counts as inactive or inconclusive. Potency is read from the fitted curve at half-maximal effect.
SMILES,KB-V1 cytotox,SW480 rereplic,PINK1 expr mod,MCF10A rerep,KB-3-1 tox
COc1cccc(/C=C2\SC(=S)N(CCC(=O)N3CCCCC3CCO)C2=O)c1 (stereo not drawn),u,18µM*,1%,23µM*,u
CCOc1cc(S(=O)(=O)NCc2ccc(OC)cc2)c(OCC)cc1-n1cnnn1,5.2µM*,u,5.6µM*,u,i
Cc1nc2c(OCc3ccc(C#N)cc3)cccn2c1N(C)Cc1cccs1,15µM*,x,1%,x,u
CN(C)c1cc(O)c(C(=S)Nc2ccccc2)c(N(C)C)c1,16µM*,16%,6%,u,u
Nc1nnc(SCC(=O)Nc2cccc(S(=O)(=O)N3CCCCC3)c2)s1,i,u,1%,u,i
Cc1c(C)n(Cc2ccccc2)c2ccc(C(=O)NCCc3ccccc3Cl)cc12,i,x,-1%,x,i
CC1(C(=O)NCc2ccccc2)Cc2c(-c3ccccc3)ccnc2O1 (stereo not drawn),u,x,5%,x,21µM*
CC(C)c1nc(SCC(=O)Nc2ccc(C(=O)O)cc2)c2c3c(sc2n1)CCCC3,i,-1%,-2%,16%,i
COc1cccc(C2CC(=O)Nc3cc4c(cc32)OCO4)c1OC(C)C (stereo not drawn),i,x,1%,x,i
COc1ccc(C(=O)Nc2ccc(S(=O)(=O)N(Cc3ccccc3)c3ccccc3)cc2)cc1,2.3µM*,x,2%,x,i
O=c1cc(O)c2c(=O)n(Cc3ccccc3)c3ccccc3c2o1,6.5µM*,12%,3%,u,i
COc1cc(NC(=S)NC(=O)C(C)C)ccc1NC(=O)c1cc2ccccc2o1,i,u,2%,8.2µM*,i
c1ccc(C2CC(c3cccs3)=NN2c2ccccc2)cc1 (stereo not drawn),u,u,6%,u,i
O=C(N/N=C/c1c[nH]c2ccccc12)c1cc(Br)ccc1O,i,u,3%,1%,i
COc1cc(CNc2nc(C)c(-c3ccn(CC4CCCN(C)C4)n3)s2)ccc1F (stereo not drawn),x,x,-1%,x,x
CCNC(=O)C1CCCN(C(=O)c2ccc(C(=O)OC)cc2)CC1 (stereo not drawn),i,x,1%,x,i
COc1ccccc1CNC(=O)c1ccc(-c2nc(CN3CCc4ccccc43)c(C)o2)cc1,10µM*,x,-1%,x,u
O=C1CSC2(C(=O)N(Cc3c(F)cccc3Cl)c3ccccc32)N1c1ccc(F)c(F)c1 (stereo not drawn),u,x,-2%,x,u
COc1ccc(CCNC(=O)c2cnn3c2NC(=C2CC2)C=C3C(F)F)cc1OC,i,x,1%,x,u
Cc1ccc(-c2nc(N=Nc3ccc(O)cc3)n[nH]2)cc1,13µM*,-3%,0%,u,i
CCOC(=O)/C(=C\c1ccccc1)C(=O)CCN1CCOCC1,u,0%,-2%,21µM*,i
CC(C)N(C(=O)[C@H]1C[C@H](CC(=O)NCCCN(C)C)C(=O)N2CCc3c([nH]c4ccc(Cl)cc34)[C@]12C)C(C)C,i,18µM*,-1%,u,i
COc1cccc(-c2nc(CS(=O)CC(=O)N3CCN(c4cccc(C(F)(F)F)c4)CC3)c(C)o2)c1 (stereo not drawn),x,x,2%,x,x
COc1cc(Nc2ccccc2Cl)c([N+](=O)[O-])nc1[N+](=O)[O-],i,4.6µM*,-1%[38.3 µM],u,i
Cc1ccc(NC(=O)CN2CCN(C3CCCCC3)C(=O)C2=O)cc1,i,x,0%,x,i
Cc1c(C(=O)NCc2ccco2)sc2nc(-c3ccccc3)cn12,i,u,3%,u,16µM*
Cc1cccc(Nc2nc(N3CCCC3)nc(N3CCCC3)n2)c1,9.2µM*,u,11%[38.3 µM],21µM*,i
Cc1ccc(NC(=O)c2cnn(-c3ccc(C)c(C)c3)c2C2CCN(C(=O)OC(C)(C)C)CC2)c(C)c1,u,x,5%,x,i

# Bioassay records: PubChem, National Center for Advancing Translational Sciences (NCATS)
